Assay outcomes as filed in PubChem.
TDP1 inh – inhibitors of human tyrosyl-DNA phosphodiesterase TDP1. recombinant TDP1, AlphaScreen DNA substrate cleavage. Q9NUW8. Potency, µM (titrated, usually from 130 µM), for inactives: at the highest dose activity change, negative = inhibition, actives largely listed as inhibitors. hit rate 0.28% among 350,000; note: potency is the fitted concentration of half-maximal effect; % is set by controls: 0 for no effect and ±100 for the full control effect; nearly all actives have a fitted effect of over 40% in size
Target sequence (Q9NUW8 whole entry, looked up): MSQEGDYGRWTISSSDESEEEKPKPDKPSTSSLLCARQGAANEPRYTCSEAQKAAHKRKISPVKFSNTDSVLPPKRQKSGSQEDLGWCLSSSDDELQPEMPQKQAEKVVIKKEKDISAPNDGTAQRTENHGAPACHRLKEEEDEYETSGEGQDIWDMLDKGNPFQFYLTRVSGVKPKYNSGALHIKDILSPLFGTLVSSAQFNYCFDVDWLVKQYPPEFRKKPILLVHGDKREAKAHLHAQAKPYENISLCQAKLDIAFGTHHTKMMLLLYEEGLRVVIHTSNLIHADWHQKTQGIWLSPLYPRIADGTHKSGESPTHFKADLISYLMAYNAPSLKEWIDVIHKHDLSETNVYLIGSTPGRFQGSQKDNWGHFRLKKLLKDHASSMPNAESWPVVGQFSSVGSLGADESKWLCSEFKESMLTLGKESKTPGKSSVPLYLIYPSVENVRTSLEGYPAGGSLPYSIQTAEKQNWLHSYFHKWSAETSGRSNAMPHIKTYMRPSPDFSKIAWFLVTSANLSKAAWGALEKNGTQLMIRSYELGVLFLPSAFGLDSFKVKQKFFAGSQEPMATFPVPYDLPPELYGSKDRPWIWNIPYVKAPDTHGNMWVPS
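Recombinant E. coli-expressed Tdp1 (1 nM) preincubated with compound 15 min at RT, then 5'-biotin/3'-phosphotyrosine-FITC DNA substrate (15 nM) added for 5 min. AlphaScreen beads (10 ug/ml) added, 10 min RT; tyrosine-FITC cleavage read as signal loss.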
TGFb inhibitor – blocks TGF-b signaling. HepG2 CAGA-GFP TGF-b/SMAD3 reporter, GFP fluorescence, 18 h; TGF-beta stimulated, 500 pg/mL final. Potency, µM (series often up to 46.1 µM), without a hit: at the highest dose activity, negative = inhibition, usual class: inhibitors. hit rate 1.2% among 410,000. AID 588855; note: potency is the fitted concentration of half-maximal effect; % is set by controls: 0 for no effect and ±100 for the full control effect; nearly all actives have a fitted effect of over 65% in size
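HEPG2 CAGA-GFP, 1000 cells/well; 2 h settle, 37 C; cpd via pin tool; TGF-b 500 pg/mL final; 18 h, 37 C; GFP imaging ex488/em500-530; %Activity normalised to -TGF-b and +DMSO controls; CRC fit, curve class.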
HepG2 tox – HepG2 cytotoxicity, counter-screen for TGF-b inhibitors; AID 588856; Potency, µM (titrated, usually from 46.1 µM), for the others: at the highest dose activity change, negative = cytotoxicity, hits mostly cytotoxic; hit rate 0.76% among 410,000; HepG2 CAGA-GFP viability, ATP luminescence, 18 h; note: potency is the fitted concentration of half-maximal effect
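HepG2 CAGA-GFP cells (1000/well, DMEM with 1% FBS) received compound, then TGF-beta at 500 pg/mL final, and were incubated 18 hours at 37 degrees C. Viability was read by CellTiter-Glo luminescence. Media-only wells were set as complete cell-killing and DMSO as no toxicity.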
TDP1 cell CPT – growth inhibition of DT40 Tdp1-/-;hTDP1 cells with camptothecin (screen for TDP1 inhibitors); Potency, µM (series often up to 46.2 µM), for the others: top-dose activity change, negative = growth inhibition, usual class: inhibitors; chicken DT40 Tdp1-/-;hTDP1 cells + 20 nM CPT, ATP luminescence, 48 h; hit rate 12% among 420,000; AID 686979; note: potency is the fitted concentration of half-maximal effect; % is set by controls: 0 for no effect and ±100 for the full control effect; nearly all actives have a fitted effect of over 55% in size
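Chicken DT40 Tdp1-/- cells stably complemented with human TDP1 were seeded at 400 cells/well in medium containing 20 nM camptothecin, exposed to pin-transferred compounds, and grown at 37 °C for at least 48 hr. Viability was read as ATP luminescence.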
IL-1B inflam inh – blocks inflammasome-driven IL-1 beta release | THP-1 LPS/ATP IL-1B secretion, AlphaLISA, 16 h; stronger effect = lower value | activity change, % at 57.5 µM | hit rate 4.7% among 360,000; in the data active = activity change below about -50%; inconclusive = mostly about -30% to -49%; note: % is set by controls: 0 for no effect and ±100 for the full control effect
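Secreted IL-1B measured by AlphaLISA bead assay after 16 h compound exposure of THP-1 cells; compounds (final up to 57.5 uM) added 1 h before LPS (250 ng/mL) and ATP (1.25 mM) stimulation; lower signal means less secretion.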
DT40 TDP1 no CPT – qHTS for Inhibitors of human tyrosyl-DNA phosphodiesterase 1 (TDP1): qHTS in cells in absence of CPT. DT40 Tdp1-/- hTDP1 cells, no CPT, ATP luminescence, 48 h. Potency, µM (highest dose often 46.2 µM), for the others: top-dose activity change, negative = growth inhibition, hits mostly inhibitors. hit rate 15% among 420,000; note: potency is the fitted concentration of half-maximal effect; % is set by controls: 0 for no effect and ±100 for the full control effect; nearly all actives have a fitted effect of over 55% in size
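Compound effects on proliferation are scored in DT40 Tdp1-/-;hTDP1 cells in the absence of CPT. ATP levels (CellTiter-Glo luminescence) are recorded after a ≥48 hr, 37 °C incubation.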
* marks the source's active call; other numbers are inactive results; ? = inconclusive; nt = no result given; [ ] = dose if it differs, or a comment. Sampled rows, rich in hits. Any-hit rate of the full collection: about 19%. Unless noted, calls come from the whole dose curve; as a rule, active = well fitted curve in the direction sought with a large enough effect; inconclusive = small, poorly fitted or top-dose-only effect, or another doubt; inactive = no such curve, though single readings can be large; an effect the other way counts as inactive or inconclusive.

SMILES | TDP1 inh | TGFb inhibitor | HepG2 tox | TDP1 cell CPT | IL-1B inflam inh | DT40 TDP1 no CPT
Cc1cc2nc(-c3cccc(Cl)c3)c(CC(C)(C)C)n2c(C)c1Br | nt | -1% | -10% | ? | 5 | ?
CCOc1ccc2nc(N3CCCC(C(=O)NCCc4ccc(SC)cc4)C3)sc2c1 (centres undefined) | 0% | 8% | -19% | -24% | nt | ?
COc1cc(NC(=O)COc2ccc(-n3cnnn3)cc2)cc(OC)c1OC | 0% | -5% | -9% | 23µM* | -10 | ?
Cc1c(Cl)cnc(NC(=O)COC(=O)c2ccncc2)c1Cl | 0% | 3% | -46% | -10% | 13 | 4%
Cc1ccc(S(=O)(=O)N2[C@@H](c3cccc(Cl)c3)C(C(=O)O)=CC[C@H]2c2ccc(C(C)C)cc2)cc1 | -13% | ? | -15% | -26% | 28 | -20%
COc1ccc(N2CC(C(=O)N/N=C/c3ccc(C)cc3)CC2=O)cc1 (centres undefined) | -4% | -25% | 3% | 1.3µM* | 57 | 1.6µM*
O=C1[O][Bi][O]c2ccccc21 | 35µM* | nt | nt | -21% | nt | 9%
Cc1ccc(OCc2nnc(NC(=O)c3ccco3)s2)cc1 | 3% | ? | 1% | -15% | 18 | -13%
CSc1nc(C(=O)NCc2nc(-c3cccc(NC(=O)c4ccc(C)s4)c3)oc2C)cs1 | nt | nt | nt | 9%[9.04 µM] | nt | -2%
O=C(Nc1ccccc1)N1CCc2scc[n+]2-c2ccccc21 | -3% | 18% | 12% | 5.8µM* | ? | 12µM*
CC1(C)CC(N2CCN(c3ccccc3)CC2)=CC(=[N+]2CCCC2)C1 | 7% | -20% | -3% | 0.18µM* | -102* | 0.23µM*
O=C(O)CN1C(=O)C2(OCCCO2)c2ccccc21 | 2% | -15% | -5% | 2% | 5 | 5%
CCc1ccc2nc(N(CCCN(C)C)C(=O)c3ccc(S(=O)(=O)N4CCCC4)cc3)sc2c1 | 4% | -28% | -25% | ? | -13 | ?
O=C(O)COCCN1CCN([C@@H](c2ccccc2)c2ccc(Cl)cc2)CC1 | 16%[21 µM] | nt | nt | nt | nt | nt
CC12CCC(/C(=C/NNc3ccc([N+](=O)[O-])cc3[N+](=O)[O-])C1=O)C2(C)C (centres undefined) | nt | ? | -39% | 18µM* | -7 | 18µM*
CCCCCCCCn1c(N2CCN(c3cccc(Cl)c3)CC2)nc2c1c(=O)[nH]c(=O)n2C | -6% | 0% | 0% | ? | -7 | ?
COc1cc(OC)c2nc(C)c3c(c2c1)N(c1ccc(O)cc1)CC3 | 1% | ? | -26% | ? | nt | 16µM*
Cc1ccc2[nH]c3c(c2c1)CCC3=O | -5% | 1% | -9% | -4% | 14 | -10%
COc1ccc(-c2cc(C(F)(F)F)nc(-n3cncn3)n2)cc1 | 4% | -10% | -13% | -15% | -11 | -27%
COc1ccc(CNC(=O)CS(=O)(=O)c2cccc3nsnc23)cc1 | 4% | -2% | -2% | -3% | nt | -21%
CC1CCN(C(=S)SCc2nc(N)nc(Nc3ccccc3)n2)CC1 | nt | -27% | -28% | -12% | -9 | -12%
C=CCOC(=O)C1=C(C)OC(N)=C(C#N)C1c1ccc2c(c1)OCO2 (centres undefined) | -1% | -14% | 2% | 26µM* | 18 | 16µM*
CC1CCN(S(=O)(=O)c2cc(C(=O)N3CCN(c4cccc(Cl)c4)CC3)n(C)c2)CC1 | 2% | ? | -8% | ? | nt | 18µM*
O=S(=O)(Nc1ccc(N=Nc2ccc(O)c3ccccc23)cc1)c1ccccc1 | 6% | ? | -29% | ? | -60* | ?
COc1ccc(C2C(=O)N(C3CCCCCC3)CC(=O)N2Cc2ccc(C)cc2)cc1 (centres undefined) | 5% | -10% | 0% | 23µM* | nt | 26µM*
SMILES | TDP1 inh | TGFb inhibitor | HepG2 tox | TDP1 cell CPT | IL-1B inflam inh | DT40 TDP1 no CPT
O=C(Cc1cccc(F)c1)NO | nt | nt | nt | -25% | nt | -15%
COc1ccccc1OCCC(=O)OCC(=O)Nc1ccc2c(c1)OCO2 | -1% | -6% | -2% | -24% | -14 | ?
O=C(CN1C(=O)NC(c2ccccc2)(c2ccccc2)C1=O)NCCc1ccc(F)cc1 | 0% | -7% | 7% | -1% | -9 | ?
O=C(CC1C(=O)N(c2ccccc2)C(=O)N1Cc1ccc(F)cc1)Nc1cccc(F)c1 (centres undefined) | 8% | -8% | -2% | ? | nt | 23µM*
CCCCN(C)CCNC(=O)c1c(C)oc2ncnc(N3CCOCC3)c12 | 4% | 10% | 9% | 17% | nt | 6%
CC(=O)N[C@@H](CSC(=O)[C@]1([C@@H](O)C(C)C)NC(=O)[C@H](C)[C@@H]1O)C(=O)O | -3%[21 µM] | nt | nt | nt | nt | nt
CCC1CCCCN1Cc1nc2c(c(=O)n(C)c(=O)n2C)n1CCC(C)C (centres undefined) | 0% | 6% | 3% | 16µM* | 20 | 15µM*
CCCCN(CCCC)C1=Nc2ccccc2N/C1=C(/C#N)C(=O)OCC | -1% | 85% | 4% | 21µM* | -7 | 21µM*
O=C(OCc1ccccc1)N1CCC2CC1c1cc(N3CCOCC3)ccc12 (centres undefined) | nt | -7% | -5% | ? | 19 | ?
